The record followed here is the supplement of paper PMC10849652.

Targets with a hit are over-represented here; the source holds about 7,900 in all. About 0.6% of all pairs of compound and target were hits. Values without a mark were called inactive.

Common to all, as to assay: log2 fold change, soluble protein after heating vs DMSO (PISA); higher = thermal stabilisation; K562 cells, 10 uM, 30 min; active = over 0.2 and 3.5 SD of the protein, either way, in both replicates (recomputed)
Compound in one test: CN1CCN(CCOc2cc(OC3CCOCC3)c3c(Nc4c(Cl)ccc5c4OCO5)ncnc3c2)CC1 [saracatinib]
The essentials: (§1)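 For each measurement, 10 μM compound was applied for 30 min to K562 cells at 2×10^6 cells/mL. Aliquots were heated for 3 min across 48°C-58°C, pooled, and extracted in PBS with 0.5% NP-40 at 4°C; the supernatant after 21,000xg for 90 min was soluble protein. This was quantified by TMTpro 16plex LC-MS/MS with channel sums equalised, and thermal stability was reported relative to control samples from duplicates, on a log2 fold-change scale.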

Compound in another test: CN1CCc2c(c3ccccc3n2Cc2ccc(C(=O)NO)cc2)C1 [Tubastatin A]
Put shortly: as §1

Compound in test [1]: CNC(=O)C1=CC=CC=C1NC2=NC(=NC=C2Cl)NC3=C(C=C(C=C3)N4CCOCC4)OC
The essentials: as §1

Compound in the next test: CNC(=O)c1ccc(Nc2ncc(C(F)(F)F)c(NCc3nccnc3N(C)S(C)(=O)=O)n2)cc1 [defactinib]
Put shortly: as §1

Compound in the next test: CNCc1ccc(-c2[nH]c3cc(F)cc4c3c2CCNC4=O)cc1 [rucaparib]
Put shortly:
as §1

Compound in test [2]: CNc1nc(-c2ccc3c(N)n[nH]c3c2)cc(N2C[C@@H](C(=O)NC3CCCCC3)CC[C@H]2C)n1
Put shortly:
as §1

Compound in a further test: COC(=O)N[C@@H](C)CNc1nccc(-c2cn(C(C)C)nc2-c2cc(Cl)cc(NS(C)(=O)=O)c2F)n1 [encorafenib]
The essentials: as §1

Compound in test [3]: COC(=O)[C@H](CCSC)NC(=O)C1=C(C=C(C=C1)NC[C@H](CS)N)C2=CC=CC=C2
Put shortly: as §1

Compound in test [4]: COC1=CC=C(C=C1)CN2C=CC3=C2C=C(C=C3)C(=O)NO
Put shortly: as §1

Compound in a further test: CON(C)C(=O)N1N=C(c2cc(F)ccc2F)S[C@@]1(CCCN)c1ccccc1 [filanesib]
Put shortly: as §1

Compound in the next test: CO[C@H]1C[C@@H]2CC[C@@H](C)[C@@](O)(O2)C(=O)C(=O)N2CCCC[C@H]2C(=O)O[C@H]([C@H](C)C[C@@H]2CC[C@H](n3cnnn3)[C@H](OC)C2)CC(=O)[C@H](C)/C=C(\C)[C@@H](O)[C@@H](OC)C(=O)[C@H](C)C[C@H](C)/C=C/C=C/C=C/1C [zotarolimus]
Put shortly: as §1

Compound in the next test: COc1cc(C(=O)O)ccc1NC(=O)[C@@H]1N[C@@H](CC(C)(C)C)[C@](C#N)(c2ccc(Cl)cc2F)[C@H]1c1cccc(Cl)c1F [idasanutlin]
Put shortly:
as §1

Compound in another test: COc1cc(Nc2ncc3c(n2)-c2ccc(Cl)cc2C(c2c(F)cccc2OC)=NC3)ccc1C(=O)O [alisertib]
Put shortly:
as §1

Compound in test [5]: COc1cc2nc(-c3cc(F)ccc3O)nc(N[C@@H]3CNC[C@H]3C(C)(C)O)c2cc1OC
The essentials: as §1

Compound in another test: COc1cc2ncnc(Nc3ccc(F)c(Cl)c3)c2cc1OCCCN1CCOCC1 [gefitinib]
Put shortly: as §1

Compound in test [6]: COc1cccc2cc(-c3nc([C@H]4CC[C@H](C(=O)O)CC4)n4ncnc(N)c34)[nH]c12
Put shortly: as §1

Compound in another test: CS(=O)(=O)CCNCc1ccc(-c2ccc3ncnc(Nc4ccc(OCc5cccc(F)c5)c(Cl)c4)c3c2)o1 [lapatinib]
Put shortly: as §1

Compound in the next test: CS(=O)(=O)N1CCN(Cc2cc3nc(-c4cccc5[nH]ncc45)nc(N4CCOCC4)c3s2)CC1 [pictilisib]
Put shortly: as §1

Compound in another test: CN1CC[C@H](c2c(O)cc(O)c3c(=O)cc(-c4ccccc4Cl)oc23)[C@H](O)C1 [alvocidib]
The essentials: as §1

Compound in another test: CN1CCN(c2nc(C3=C(c4c[nH]c5ccccc45)C(=O)NC3=O)c3ccccc3n2)CC1 [sotrastaurin]
The essentials:
as §1

UniProt O60291, sequence (O60291 whole entry, looked up): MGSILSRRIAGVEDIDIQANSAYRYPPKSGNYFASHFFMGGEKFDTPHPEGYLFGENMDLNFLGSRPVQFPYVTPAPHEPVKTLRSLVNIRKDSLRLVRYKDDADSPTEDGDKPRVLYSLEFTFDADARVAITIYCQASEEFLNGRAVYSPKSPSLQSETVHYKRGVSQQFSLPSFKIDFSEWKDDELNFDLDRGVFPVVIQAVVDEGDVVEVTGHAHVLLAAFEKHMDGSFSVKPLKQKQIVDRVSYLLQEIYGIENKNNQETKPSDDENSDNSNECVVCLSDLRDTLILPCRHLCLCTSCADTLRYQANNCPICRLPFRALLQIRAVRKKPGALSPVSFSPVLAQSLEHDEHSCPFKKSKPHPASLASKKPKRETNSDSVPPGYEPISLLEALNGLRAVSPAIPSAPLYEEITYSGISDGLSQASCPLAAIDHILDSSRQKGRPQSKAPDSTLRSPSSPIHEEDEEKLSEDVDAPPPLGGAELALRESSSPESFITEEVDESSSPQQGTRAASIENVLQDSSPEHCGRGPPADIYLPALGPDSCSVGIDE
UniProt Q13422, sequence (Q13422 whole entry, looked up): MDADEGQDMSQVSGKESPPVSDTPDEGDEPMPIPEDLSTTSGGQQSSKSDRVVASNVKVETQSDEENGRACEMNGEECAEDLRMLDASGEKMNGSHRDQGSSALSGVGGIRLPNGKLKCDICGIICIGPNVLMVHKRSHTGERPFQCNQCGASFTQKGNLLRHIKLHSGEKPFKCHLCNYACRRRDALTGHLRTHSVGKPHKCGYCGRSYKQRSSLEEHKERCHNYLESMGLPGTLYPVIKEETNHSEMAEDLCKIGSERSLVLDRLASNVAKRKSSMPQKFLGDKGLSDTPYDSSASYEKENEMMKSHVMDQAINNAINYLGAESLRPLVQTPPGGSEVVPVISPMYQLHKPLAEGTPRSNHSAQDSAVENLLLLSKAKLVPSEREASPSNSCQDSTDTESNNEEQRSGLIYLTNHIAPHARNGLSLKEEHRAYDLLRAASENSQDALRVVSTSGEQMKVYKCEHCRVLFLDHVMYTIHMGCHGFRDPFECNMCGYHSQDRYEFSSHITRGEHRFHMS
UniProt Q2M2Z5, sequence (Q2M2Z5 whole entry, looked up): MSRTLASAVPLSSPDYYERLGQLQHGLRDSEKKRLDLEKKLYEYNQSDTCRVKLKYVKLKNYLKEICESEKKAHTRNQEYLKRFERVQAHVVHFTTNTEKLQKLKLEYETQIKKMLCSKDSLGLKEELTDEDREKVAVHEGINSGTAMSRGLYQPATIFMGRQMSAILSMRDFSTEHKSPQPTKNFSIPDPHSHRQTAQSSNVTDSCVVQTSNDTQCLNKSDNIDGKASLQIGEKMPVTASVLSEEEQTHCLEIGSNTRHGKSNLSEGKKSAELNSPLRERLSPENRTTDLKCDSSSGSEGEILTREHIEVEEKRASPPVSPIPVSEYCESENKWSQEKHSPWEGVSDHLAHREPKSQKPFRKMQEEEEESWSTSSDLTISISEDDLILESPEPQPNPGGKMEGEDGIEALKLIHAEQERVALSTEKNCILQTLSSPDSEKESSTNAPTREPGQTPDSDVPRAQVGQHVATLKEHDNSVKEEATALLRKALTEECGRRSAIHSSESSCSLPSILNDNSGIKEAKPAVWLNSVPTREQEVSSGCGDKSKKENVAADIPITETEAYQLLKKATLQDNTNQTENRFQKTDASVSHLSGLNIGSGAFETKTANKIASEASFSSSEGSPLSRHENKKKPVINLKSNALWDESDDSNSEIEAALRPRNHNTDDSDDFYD
UniProt Q8WYH8, sequence (Q8WYH8 whole entry, looked up): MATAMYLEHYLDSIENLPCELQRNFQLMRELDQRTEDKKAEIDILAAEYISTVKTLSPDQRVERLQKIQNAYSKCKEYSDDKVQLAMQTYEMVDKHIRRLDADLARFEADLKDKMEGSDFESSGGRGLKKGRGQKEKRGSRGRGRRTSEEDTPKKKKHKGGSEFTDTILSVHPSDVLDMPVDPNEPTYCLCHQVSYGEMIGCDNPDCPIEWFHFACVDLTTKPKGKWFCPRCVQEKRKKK
UniProt Q8TDD5, sequence (Q8TDD5 whole entry, looked up): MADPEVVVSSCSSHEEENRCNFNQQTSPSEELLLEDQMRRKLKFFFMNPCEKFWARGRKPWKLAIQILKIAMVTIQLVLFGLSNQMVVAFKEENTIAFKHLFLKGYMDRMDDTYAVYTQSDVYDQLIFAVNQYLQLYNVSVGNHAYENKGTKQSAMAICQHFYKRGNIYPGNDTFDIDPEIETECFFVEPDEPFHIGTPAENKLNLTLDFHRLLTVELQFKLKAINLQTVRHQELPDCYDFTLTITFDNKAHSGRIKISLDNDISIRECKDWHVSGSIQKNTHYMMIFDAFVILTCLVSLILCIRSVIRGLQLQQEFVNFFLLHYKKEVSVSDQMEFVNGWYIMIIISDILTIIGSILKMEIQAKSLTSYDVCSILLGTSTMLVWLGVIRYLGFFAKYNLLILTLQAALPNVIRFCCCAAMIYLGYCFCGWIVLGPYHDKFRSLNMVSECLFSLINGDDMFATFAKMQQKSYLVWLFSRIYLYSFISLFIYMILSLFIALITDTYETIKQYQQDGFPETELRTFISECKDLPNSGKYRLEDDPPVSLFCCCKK
UniProt Q86VI4, sequence (Q86VI4 whole entry, looked up): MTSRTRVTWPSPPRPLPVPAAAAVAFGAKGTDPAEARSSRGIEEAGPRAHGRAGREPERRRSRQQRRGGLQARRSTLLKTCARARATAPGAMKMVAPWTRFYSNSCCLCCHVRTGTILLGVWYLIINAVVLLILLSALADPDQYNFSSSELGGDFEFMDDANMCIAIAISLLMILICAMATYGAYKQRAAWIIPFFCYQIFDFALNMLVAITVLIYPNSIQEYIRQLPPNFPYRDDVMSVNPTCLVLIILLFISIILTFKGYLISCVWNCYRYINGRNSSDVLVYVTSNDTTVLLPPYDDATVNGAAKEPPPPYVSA
UniProt Q92585, sequence (Q92585 whole entry, looked up): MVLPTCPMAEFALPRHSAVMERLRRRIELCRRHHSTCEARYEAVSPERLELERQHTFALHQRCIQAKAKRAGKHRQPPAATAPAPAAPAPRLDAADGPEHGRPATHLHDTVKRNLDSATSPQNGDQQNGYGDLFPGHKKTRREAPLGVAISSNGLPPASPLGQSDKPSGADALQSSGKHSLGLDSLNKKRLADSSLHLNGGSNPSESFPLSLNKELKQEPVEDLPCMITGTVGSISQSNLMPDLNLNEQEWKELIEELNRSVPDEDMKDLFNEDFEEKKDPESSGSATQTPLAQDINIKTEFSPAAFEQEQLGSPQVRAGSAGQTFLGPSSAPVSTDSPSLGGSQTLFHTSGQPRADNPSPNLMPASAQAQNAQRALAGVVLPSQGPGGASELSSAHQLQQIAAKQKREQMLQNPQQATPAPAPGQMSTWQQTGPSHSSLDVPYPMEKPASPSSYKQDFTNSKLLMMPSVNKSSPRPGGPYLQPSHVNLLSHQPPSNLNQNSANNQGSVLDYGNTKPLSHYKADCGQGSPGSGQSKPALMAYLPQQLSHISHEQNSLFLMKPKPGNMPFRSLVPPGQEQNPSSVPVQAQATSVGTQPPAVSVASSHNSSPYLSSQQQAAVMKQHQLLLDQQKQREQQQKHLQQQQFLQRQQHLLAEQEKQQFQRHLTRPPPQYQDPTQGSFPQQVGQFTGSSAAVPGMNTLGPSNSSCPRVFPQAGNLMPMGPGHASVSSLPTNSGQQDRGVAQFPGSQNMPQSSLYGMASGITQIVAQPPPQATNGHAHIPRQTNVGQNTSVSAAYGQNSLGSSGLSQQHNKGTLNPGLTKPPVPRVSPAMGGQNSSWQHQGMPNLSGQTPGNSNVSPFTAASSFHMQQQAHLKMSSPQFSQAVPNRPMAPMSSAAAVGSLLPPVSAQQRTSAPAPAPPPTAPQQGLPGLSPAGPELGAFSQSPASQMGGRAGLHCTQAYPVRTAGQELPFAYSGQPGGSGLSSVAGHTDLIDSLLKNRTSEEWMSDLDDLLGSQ
UniProt Q15759, sequence (Q15759 whole entry, looked up): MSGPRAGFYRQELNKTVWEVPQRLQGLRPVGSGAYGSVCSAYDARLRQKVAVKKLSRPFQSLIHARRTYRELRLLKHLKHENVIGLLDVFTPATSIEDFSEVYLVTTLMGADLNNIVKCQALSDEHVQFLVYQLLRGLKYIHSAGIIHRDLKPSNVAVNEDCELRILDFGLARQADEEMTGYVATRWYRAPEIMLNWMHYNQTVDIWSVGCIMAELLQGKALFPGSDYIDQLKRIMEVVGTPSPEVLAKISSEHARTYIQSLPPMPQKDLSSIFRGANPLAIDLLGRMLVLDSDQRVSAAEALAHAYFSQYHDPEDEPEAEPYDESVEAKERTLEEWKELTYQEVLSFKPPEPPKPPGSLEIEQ
UniProt Q52LA3, sequence (Q52LA3 whole entry, looked up): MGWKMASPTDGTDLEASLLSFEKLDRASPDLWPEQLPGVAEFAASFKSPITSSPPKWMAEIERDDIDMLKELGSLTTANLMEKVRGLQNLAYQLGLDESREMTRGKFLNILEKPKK
UniProt P53778, sequence (P53778 whole entry, looked up): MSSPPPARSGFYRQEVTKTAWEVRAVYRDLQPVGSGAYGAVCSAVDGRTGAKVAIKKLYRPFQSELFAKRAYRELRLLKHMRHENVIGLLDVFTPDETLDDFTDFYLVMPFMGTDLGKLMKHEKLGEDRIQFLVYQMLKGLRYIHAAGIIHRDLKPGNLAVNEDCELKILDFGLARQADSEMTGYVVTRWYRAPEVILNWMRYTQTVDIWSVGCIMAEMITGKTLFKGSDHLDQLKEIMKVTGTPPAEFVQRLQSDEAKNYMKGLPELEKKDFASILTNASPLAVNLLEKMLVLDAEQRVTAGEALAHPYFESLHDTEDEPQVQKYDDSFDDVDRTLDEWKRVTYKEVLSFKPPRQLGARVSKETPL

On to MAPK12 (UniProt P53778), for which the log2 fold change in the test with saracatinib was 0.119; with Tubastatin A, -0.037; in test [1], 0.112; in the test with defactinib, -0.06; with rucaparib it was 0.101; in test [2], -0.074. Moreover, the log2 fold change in the test with encorafenib is 0.017; in test [3] it was 0.059; in [4] it was 0.066; with filanesib, -0.062; with zotarolimus, 0.026; in the test with idasanutlin, -0.072. The log2 fold change with alisertib is -0.115; in [5], 0.084; in the test with gefitinib, -0.269; in test [6], 0.093; with lapatinib, -0.056; with pictilisib, 0.062.

Regarding ING5 (UniProt Q8WYH8), the log2 fold change with alvocidib is 0.034; with Tubastatin A it was 0.192; in [1], -0.147; with rucaparib, 0.129; with encorafenib it was -0.078; in [4], 0.208. Besides, the log2 fold change in the test with zotarolimus is 0.014; in the test with alisertib, 0.003; in test [5], 0.127; in test [6], 0.179; with lapatinib it was -0.128.

On to LRRCC1 (UniProt Q9C099), for which the log2 fold change with saracatinib is 0; with Tubastatin A it was 0.292; in test [2], 0.06; with idasanutlin, -0.069.

Turning to MCOLN3 (UniProt Q8TDD5), the log2 fold change in the test with Tubastatin A was -0.001; in test [1], -0.141; in the test with rucaparib, -0.275; in the test with encorafenib it was -0.026; with alisertib, 0.058; in [5], 0.068. In addition, the log2 fold change in the test with gefitinib was -0.04; in [6] it was -0.035; in the test with lapatinib, -0.02; with pictilisib it was 0.044.

As for KIZ (UniProt Q2M2Z5), the log2 fold change in the test with alvocidib was -0.076; with rucaparib it was -0.027; with encorafenib, -0.038; in test [4], -0.008; with zotarolimus, 0.269; in the test with idasanutlin, -0.019. The log2 fold change in test [5] was -0.064; with lapatinib it was 0.066; with pictilisib, -0.215.

With MAML1 (UniProt Q92585), the log2 fold change was -0.051 with sotrastaurin; 0.062 with alvocidib; 0.644 (active) in test [1]; -0.179 in the test with defactinib; -0.327 in test [3]; -0.065 in [4]. The log2 fold change with filanesib is 0.152; with zotarolimus, -0.065.

MGRN1 isoform 2 (UniProt O60291): the log2 fold change with alvocidib was 0.036; with Tubastatin A it was 0.197; in test [1] it was -0.054; in test [4] it was -0.015; with zotarolimus, -0.017; in the test with idasanutlin it was -0.108. The log2 fold change was 0.069 in test [5], -0.238 with lapatinib and -0.004 in the test with pictilisib.

As for MAP4 isoform 5 (UniProt P27816), the log2 fold change with sotrastaurin is -0.16; in [1], 0.13; in the test with rucaparib it was 0.046; with encorafenib it was 0.094; with filanesib, -0.039; with idasanutlin, -0.025. For the same target, the log2 fold change with alisertib is 0.143; in test [5] it was -0.033; with gefitinib, -0.005; in [6], -0.045; with lapatinib, 0.036.

On to MAP4K4 isoform 6 (UniProt O95819), for which the log2 fold change with saracatinib was -0.108; with Tubastatin A, -0.016; with defactinib, -0.012; with rucaparib, 0.067; in test [2], -0.186; in the test with encorafenib, 0.049. The log2 fold change in [3] is -0.036; with filanesib, -0.018; with zotarolimus, -0.162; in the test with gefitinib, -0.028; in test [6], -0.179.

On to LIN52 (UniProt Q52LA3), for which the log2 fold change in the test with saracatinib was 0.038; in [2], -0.059; with alisertib it was -0.924 (active); in test [6], 0.

As to IKZF1 (UniProt R9R4D9), the log2 fold change is 0.019 with saracatinib; 0.155 with alvocidib; -0.158 with Tubastatin A; -0.038 in [2]; -0.167 in [4]; -0.192 in the test with zotarolimus. Further, the log2 fold change in test [5] is 0.084; with lapatinib, 0.037; in the test with pictilisib, 0.059.

As to IKZF1 isoform 2 (UniProt Q13422), the log2 fold change was 0.049 with sotrastaurin; -0.101 with alvocidib; -0.123 with Tubastatin A; 0.05 in test [1]; -0.106 with defactinib; -0.02 in test [3]. The log2 fold change in the test with filanesib is -0.075; with zotarolimus it was 0.1; with alisertib, 0.079; with gefitinib it was -0.044; in test [6], -0.031.

Take MAPK11 (UniProt Q15759): the log2 fold change was 0.208 with Tubastatin A, 0.615 in [1], -0.126 in test [4] and 0.068 with pictilisib.

On to LAPTM4B (UniProt Q86VI4), for which the log2 fold change with sotrastaurin was -0.194; in [1] it was 0.007; with rucaparib, 0; with encorafenib, 0.009; with filanesib it was 0.186; in the test with alisertib it was -0.027. The values for the log2 fold change (in test [6]; with pictilisib) were 0.007 and 0.017, respectively.
